An excerpt weighted towards active compounds, which were near 3.1% of everything screened.
HSF-1 act – increases HSF-1 driven luciferase reporter signal; NIH3T3-HGL HSF-1 luciferase reporter, MG132, 8 h; 100% = twice DMSO control signal; activation, % at 9 µM; 300,000 tested, 1.7% active; AID 504408;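 active = mean replicate activation of at least 50% with a set share of replicates each reaching 50%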;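 note: 0% = median of the neutral control wells and 100% = twice that signal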
ARNT TACC3 PPI – ARNT/TACC3 interaction disruption; inhibition, % at 9.99 µM; AlphaScreen His-ARNT PAS-B/GST-TACC3 binding, luminescence; TACC3 fragment carries E629A point mutation; 390,000 tested, 0.66% active; Q9Y6A5;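 active = mean inhibition of replicates at least 50% and at least half of replicates each reaching 50%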;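 note: 0% = complete ARNT plus TACC3 wells and 100% = ARNT alone without TACC3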
HIF act – HIF pathway transcriptional activation | activation, % at 7.5 µM (by protocol) | U2OS HRE-luciferase reporter, luminescence; normalized: DMSO 0%, desferrioxamine 100% | 300,000 tested, 0.32% active;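 active = mean activation of at least 10% of the iron chelator positive control signal, with at least half of replicates also reaching 10%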
HSF1 inh – HSF1 inhibition; 300,000 tested, 0.77% active; activity change, negative = inhibition, % at 7.5 µM (by protocol); NIH3T3-HGL HSE-luciferase, MG132-induced, luminescence 8 h; hits give low values;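 active = more than half of replicate wells show activity change below -50%, luminescence cut by over half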;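 note: luciferase reports HSF-1 transcriptional activity via heat shock element; 0% = median of DMSO wells and -100% = zero luminescence signal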
HSP90 inh – HSP90 refolding inhibition in rabbit reticulocyte lysate; 290,000 tested, 0.91% active; inhibition, % at 5.6 µM; luciferase refolding luminescence, 3 h; AID 1789;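 active = inhibition above the screen-wide mean plus 3 SD, computed separately per campaign, cut at about 16% in these data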;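 note: 0% = DMSO wells and 100% = 60 µM geldanamycin wells; inhibitors lower the luminescence because luciferase stays unfolded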
Numbers without * were called inactive; / = no result shown; ! = a repeat was not active.

SMILES	HSF-1 act	ARNT TACC3 PPI	HIF act	HSF1 inh	HSP90 inh
CCCCc1ccc(NC(=S)NCc2ccc(OC)cc2)cc1	51*	/	0	8	1
O=C(Cc1ccc(Br)cc1)N1CCc2ccccc2C1	98*	-10	-25	69	-8
CN1C(=O)c2cc(NC(=O)c3cccc(F)c3)ccc2OC[C@@H]2O[C@@H](CC(=O)NC3CCC3)CC[C@@H]21	/	3	/	/	/
O=C(C[C@H]1CC[C@H](NS(=O)(=O)c2ccc(F)cc2)[C@H](CO)O1)N1CCC(Cc2ccccc2)CC1	/	-8	/	/	/
CCNC(=O)C[C@H]1CC[C@@H]2[C@@H](COc3ccc(NC(=O)Nc4cccc(F)c4)cc3C(=O)N2C)O1	/	-3	/	/	/
Oc1c(C(Nc2nccs2)c2ccc(C(F)(F)F)cc2)ccc2cccnc12 (stereo not given)	-70	28	58*	-59*	2
CC(=O)Nc1ccc(N=Nc2ccc(O)cc2)cc1	57*	14	2	31	3
O=C(NCc1ccccn1)Nc1cccc(NC(=O)NCc2ccccn2)c1	6	78*	1	3	5
Cc1cc(O)c2c(c1O)C(=O)[C@]13C(=C2O)C(=O)[C@@H]2[C@@H](O)[C@H]1[C@@H]1[C@H](O)[C@H]3C(=O)C3=C(O)c4c(O)cc(C)c(O)c4C(=O)[C@]312	/	47*	/	/	/
CCCC(=O)Nc1cccc(NC(=O)c2cccc([N+](=O)[O-])c2C)c1	-77	6	0	-71*	3
CN1C(=O)c2cc(NC(=O)Cc3cccs3)ccc2OC[C@H]2O[C@H](CC(=O)N[C@H]3CCN(Cc4ccccc4)C3)CC[C@@H]21	/	8	/	/	/
CCCCn1c(SCc2nc3ccccc3s2)nc2ccccc2c1=O	39	2	0	14	3
CCCCC1C(=O)CC[C@H]2[C@@H]1CC(=O)[C@@H]2C/C=C\CCCC(=O)O (stereo not given in full)	72*	8	0	40	-1
COc1ccc(C)cc1NC(=O)CSc1nnc(COc2ccc(Cl)cc2)n1Cc1ccco1	107*	-3	0	50	4
Cc1noc(C)c1S(=O)(=O)N(C)C[C@H]1Oc2ccc(NC(=O)Cc3ccccc3)cc2CC(=O)N([C@@H](C)CO)C[C@@H]1C	/	-4	/	/	/
CCCC(=O)Nc1ccc2c(c1)C(=O)N(C)[C@@H]1CC[C@@H](CC(=O)NCc3ccccc3)O[C@H]1CO2	/	8	/	/	/
CC/C(=N\NS(=O)(=O)c1ccc(C)cc1)c1ccco1	-72	9	2	-64*	-4
O=C(CCCCCNC(=O)N1CCn2c1nc1ccccc12)NCc1ccc(Cl)cc1	51*	8	0	32	-7
Cc1cc(C)n(-c2cccc3cccnc23)n1	3	-4	0	-5	0
O=C(CSc1nnc(-c2ccc(F)cc2)c2ccccc12)Nc1ccccc1	83*	-7	1	54	4
C[C@H]1CN([C@@H](C)CO)S(=O)(=O)c2ccc(/C=C/c3ccccc3)cc2O[C@@H]1CN(C)Cc1ccccc1	/	22	/	/	/
COC(=O)Cc1cc(=O)[nH]c(Nc2nc3ccccc3o2)n1	-9	26	0	0	-1
O=C(C[C@@H]1CC[C@@H](NC(=O)c2cccc(F)c2)[C@@H](CO)O1)NCc1ccccc1	/	-5	/	/	/
O=C1C2C3C=CC(C3)C2C(=O)N1/N=C/c1cn(Cc2ccccc2)c2ccccc12 (stereo not given)	25	18	0	1	-1
Cc1cc(NC(=O)CSc2nc3c(sc4ccccc43)c(=O)n2CCCN2CCOCC2)n[nH]1	64*	0	1	41	2
SMILES	HSF-1 act	ARNT TACC3 PPI	HIF act	HSF1 inh	HSP90 inh
Oc1ccc(-c2nc3ccc4ccccc4c3c3c2CCC3)cc1O	61*	2	3	25	-1
CN1C[C@@H]2[C@H](c3ccccc31)[C@H](CO)N2C(=O)Nc1ccccc1Cl	/	-3	/	/	/
Cc1ccc(C(=O)N2CCCC(Nc3ccc(F)cc3)C2)cc1C (stereo not given)	-76	-3	0	-71*	-2
O=C(/C=C/c1ccc2c(c1)OCCCO2)c1ccccc1O	12	0	3	16	0
O=C(c1ccc(F)cc1)c1ccc(N2CCCC2)cc1	26	-20	2	12	1
Cc1ccn2c(C(=O)c3ccc(Cl)cc3)cnc2c1	-18	/	3	-7	22*
CCOC(=O)N/N=C/c1ccccc1F	40	-7	2	15	-1
Cc1ccc(/C=C/C(O)=C2/C(=O)N(C)C3(C)CC2c2ccccc2O3)cc1 (stereo not given)	38	-3	0	7	4
COc1ccc(C(=O)/C=C/Sc2nc3ccccc3o2)cc1	93*	-10	3	73	-1
NC(=O)c1ccsc1NC(=O)C1CCCCC1	-67	2	1	-57*	-2
CC(C)NC(=O)COc1coc(CN2CCN(c3cccc(Cl)c3)CC2)cc1=O	4	-3	1	-3	-3
Cc1cc(C)cc(NC(=O)CN2C(=O)NC(C)(c3ccccc3)C2=O)c1 (stereo not given)	86*	5	0	39	0
COCC(=O)Nc1ccc2c(c1)OC[C@@H](C)N(C(=O)c1ccncc1)C[C@@H](C)[C@H](OC)CN(C)C2=O	/	-7	/	/	/
CCOC(=O)c1ccc(-c2ccc(/C=N/NC(=O)Cc3nnc(N)s3)o2)cc1	71*	/	1	27	8
COc1ccc(CNC(=O)C2CCN(S(=O)(=O)c3cccc(C(F)(F)F)c3)CC2)cc1	/	35	/	/	/
COc1cc(C2NC(=O)NC(C)=C2C(=O)OCc2ccccc2)ccc1O (stereo not given)	17	13	0	3	/
COC(=O)c1cc2c(ccn2-c2ccc(F)cc2)n1Cc1ccc(OC)cc1	48	-3	1	19	-4
O=C(CNC(=O)c1cccc(Br)c1)N/N=C/c1cc(Br)cc(Br)c1O	0	16	1	0	1
O=C1c2cccc3cc([N+](=O)[O-])cc(c23)C(=O)N1CCN1CCCC1	61*	-1	-1	32	2
COc1ccc(C2Nc3ccccc3C(=O)N2Cc2ccco2)cc1CN1C(=O)c2ccccc2C1=O (stereo not given)	63*!	-5	0	6	-2
Cc1ccc(C2=NOC(=O)/C2=C\c2ccccc2)cc1	16	-9	31*	12	/
Cc1nn(Cc2ccccc2)c(C)c1NC(=O)c1noc2c1CCc1ccccc1-2	-72	-13	0	-67*	-2
COc1ccc(-c2c(C)[nH]n3c(=O)c(Cc4ccccc4)c(C)nc23)cc1OC	6	87*	0	1	-4
O=C(CCCSc1nc2ccccc2[nH]1)N1CCN(c2ccc([N+](=O)[O-])cc2)CC1	73*	-7	4	23	5
COc1cccc(S(=O)(=O)Nc2ccc3c(c2)C(=O)N(C)[C@H]2CC[C@H](CC(=O)Nc4ccc(C(C)C)cc4)O[C@@H]2CO3)c1	/	13	/	/	/
NC(=O)c1cc([N+](=O)[O-])ccc1Nc1ccccc1	/	4	/	/	/
Cc1c(C(=O)OCC2CCCO2)[nH]c2c1C(=O)CC(c1ccco1)C2 (stereo not given)	57*	-1	2	18	-3

Compound activity from PubChem BioAssay.
